Compounds without any hit were thinned out: in the full panel of roughly 83,000, 20% have a hit.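 Cell lines were cultured in 96-well plates, exposed to a single compound concentration, and assessed for percent growth 48 hours later.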 A number with no mark means an inactive call. Calls of active or inactive are those of the source. How the source made its calls: active means growth percent below 10; inactive means the rest.

The values below come from PubChem BioAssay (NCI).

Holding throughout (experiment): NCI-60 one-dose screen, 48 h (100 = growth as untreated, 0 = no growth, -100 = all killed)
Common to all, as to conditions: 10 µM unless noted

Assay [1] deals with T-47D breast.
In assay [2] the test system is BT-549 breast.
Assay [3] concerns MDA-MB-435 melanoma.
Assay [4] relates to SW-620 colon.
For assay [5], the system named is MCF7 breast.
Assay [6] has as its system HCT-116 colon.
Assay [7] concerns HCC-2998 colon.
Assay [8] deals with KM12 colon.

`CC(C)CSc1nc(NN)c(C#N)c(-c2ccc(F)cc2)n1`: the growth in assay [1] is 66.7%; in assay [2], 85.3%; in assay [3], 78.9%; in assay [4] it was 91.9%; in assay [5] it was 73.8%; in assay [6], 68.9%. Moreover, the figures for the growth in assay [7] and in assay [8] were 54.4% and 58.1%, respectively.
With `O=C1C(Cl)=C(Nc2ccccn2)C(=O)c2ccccc21`, the growth in assay [1] was 33.6%; in assay [2], 100%; in assay [3], -81.4% (active); in assay [4] it was 30.5%; in assay [5], 29.6%; in assay [6] it was 19.9%. The growth in assay [7] is 110%; in assay [8], 86%.
As to `CC(C)NCCCNC1=C(Cl)C(=O)c2ccccc2C1=O`, the growth in assay [1] was 101%; in assay [2] it was 99.8%; in assay [3] it was -66% (active); in assay [4], -30.7% (active); in assay [5], 63.4%; in assay [6], 70.7%. The results for the growth in assay [7] and in assay [8] were 59.7% and 87.2%, respectively.
On to `COC(OC)c1ccccc1`, for which the growth is 99.4% in assay [1]; 92.4% in assay [2]; 102% in assay [3]; 114% in assay [4]; 99% in assay [5]; 98.5% in assay [6]. Moreover, the figures for the growth in assay [7] and in assay [8] were 93.6% and 112%, respectively.
Regarding `CCN(CC)c1ccc(N=O)cc1`, the growth in assay [1] was 44.9%; in assay [2], 79.7%; in assay [3], 66.9%; in assay [4] it was -61.1% (active); in assay [5], 51.8%; in assay [6], 37.9%. Moreover, the values for the growth in assay [7] and in assay [8] were 86.5% and 40.3%, respectively.
Regarding `Clc1cc(Cl)c2nc(-c3ccc(-c4ccc(/C=N/NC5=NCCN5)cc4)s3)cn2c1`, the growth was 79.6% in assay [1]; 90.9% in assay [2]; 99.3% in assay [3]; 79.2% in assay [4]; 57.8% in assay [5]; 86.3% in assay [6]. In addition, the growth in assay [7] was 105%; in assay [8] it was 93%.
Turning to `CN1CCN(CCCOc2ccc3nc(Nc4ccc(Cl)c(C(F)(F)F)c4)ccc3c2)CC1`, the growth in assay [1] is 76.7%; in assay [2], 102%; in assay [3] it was 59.6%; in assay [4], 0.0049% (active); in assay [5] it was 27.1%; in assay [6], 26.3%. Moreover, the growth in assay [7] is 6.68% (active); in assay [8] it was 28.8%.
Consider `O=C(CSC1CCc2ccccc21)N/N=C/c1ccccc1O` (centres undefined), for which the growth is 40.3% in assay [1]; 68.9% in assay [2]; 71.7% in assay [3]; 52.9% in assay [4]; 19.2% in assay [5]; 31.5% in assay [6]. Also, the growth in assay [7] was 66.7%; in assay [8] it was 41%.
Regarding `ClC(Cl)c1nc(-c2cccnc2)n2nc(-c3ccccc3)cc2n1`, the growth was 50.2% in assay [1]; 68.4% in assay [2]; 0.991% (active) in assay [3]; 0.424% (active) in assay [4]; 50.6% in assay [5]; 0.678% (active) in assay [6]. Besides, the results for the growth in assay [7] and in assay [8] were -68.7% (active) and 2.3% (active), respectively.
Turning to `N=C(N)c1ccc(-c2ccc(-c3ccc4ccccc4c3)s2)cc1`, the growth was 97.6% in assay [1]; 96.2% in assay [2]; 36.6% in assay [3]; 19.3% in assay [4]; 67.9% in assay [5]; 78.6% in assay [6]. Also, the growth in assay [7] is 100%; in assay [8], 40.7%.
Take `COc1cc(/C=C/C(=O)/C=C/c2cc(OC)c3c(c2)OCO3)cc2c1OCO2`: the growth in assay [1] is 88.6%; in assay [2], 84.3%; in assay [3], -21.2% (active); in assay [4], 11.5%; in assay [5] it was 19.8%; in assay [6], -93.9% (active). Moreover, the figures for the growth in assay [7] and in assay [8] were 14.6% and -17.1% (active), respectively.
With `COc1ccc(C(=O)N2NC(=O)/C(=C/c3cn(-c4ccccc4)nc3-c3ccccc3)N=C2c2ccccc2)cc1`, the growth is 97.6% in assay [1]; 106% in assay [2]; 92.2% in assay [3]; 109% in assay [4]; 98.9% in assay [5]; 95.2% in assay [6]. The figures for the growth in assay [7] and in assay [8] were 107% and 99.1%, respectively.
As for `COc1ccc(Nc2nn3c(-c4ccccc4)cc(-c4ccccc4)nc3c2C(N)=O)c(OC)c1`, the growth was 34.9% in assay [1]; 46.5% in assay [2]; 57.5% in assay [3]; 57.2% in assay [4]; 46.7% in assay [5]; 21.5% in assay [6]. Moreover, the growth in assay [7] was 86.9%; in assay [8], 51.1%.
With `Cc1ccc(S(=O)(=O)n2cc(C(=O)C(=O)Nc3ccncc3)c3ccccc32)cc1`, the growth is 48.4% in assay [1]; 37.5% in assay [2]; 1.27% (active) in assay [3]; 11.2% in assay [4]; 19.5% in assay [5]; 17.5% in assay [6]. The growth in assay [7] is 52.8%; in assay [8] it was 29.1%.
For `COc1cc(-c2nn(C(=O)NS(=O)(=O)c3ccccc3)cc2-c2ccncc2)ccc1Cl`, the growth in assay [1] is 62.6%; in assay [2], 53.9%; in assay [3], 85.5%; in assay [4], 112%; in assay [5] it was 94.6%; in assay [6] it was 84.6%. Also, the growth in assay [7] was 109%; in assay [8], 94.5%.
In the case of `Cc1nc2ncccc2nc1Nc1ccc(S(=O)(=O)Nc2cncs2)cc1`, the growth in assay [1] is 82.7%; in assay [2] it was 83%; in assay [3] it was 114%; in assay [4] it was 102%; in assay [5], 82.2%; in assay [6], 97.5%. The results for the growth in assay [7] and in assay [8] were 95.1% and 97.7%, respectively.
For the compound `COC(=O)c1cccc2c1N(C)c1c(cccc1C(=O)OC)CC2`, the growth in assay [1] was 95.6%; in assay [2], 112%; in assay [3], 101%; in assay [4], 105%; in assay [5], 108%; in assay [6], 104%. Also, the growth in assay [7] was 97.4%; in assay [8] it was 101%.
With `Cn1ccc(=O)c(S(N)(=O)=O)c1`, the growth in assay [1] was 93.9%; in assay [2] it was 82%; in assay [3] it was 103%; in assay [4] it was 105%; in assay [5], 111%; in assay [6] it was 102%. Further, the growth in assay [7] is 102%; in assay [8], 103%.
As to `COc1c2occc2c(OC)c2c(=O)c(-c3cc(-c4ccc(F)cc4)c(C#N)c(N)n3)c(C)oc12`, the growth in assay [1] is 30.7%; in assay [2], 63.7%; in assay [3], 63.1%; in assay [4], 42.3%; in assay [5], 13.4%; in assay [6], 9.9% (active). Also, the growth was 69.3% in assay [7] and 46.2% in assay [8].
Take `CN1CCN(Cc2ccc(NC(=O)c3nc4ccc5[nH]ncc5c4c4c3CCC4)cc2C(F)(F)F)CC1`: the growth in assay [1] was -26.4% (active); in assay [2], 91.6%; in assay [3], -91.4% (active); in assay [4], -56.2% (active); in assay [5], -29.7% (active); in assay [6], -94.2% (active). In addition, the growth in assay [7] was -10.5% (active); in assay [8], -79.8% (active).
For the compound `O=[N+]([O-])c1ccc(Sc2ncccn2)c([N+](=O)[O-])c1`, the growth in assay [1] is 41.1%; in assay [2] it was -16.3% (active); in assay [3], 69.2%; in assay [4], 22.8%; in assay [5], 34.4%; in assay [6] it was 37.5%. In addition, the growth was 66.2% in assay [7] and 55.9% in assay [8].
Take `CCO/C=N/C1=C(C#N)C(c2ccc(Cl)cc2)c2c(c3ccc(C)cc3[nH]c2=O)O1` (centres undefined): the growth in assay [1] is 78.4%; in assay [2], 86.7%; in assay [3] it was 90.7%; in assay [4] it was 84.6%; in assay [5], 78.7%; in assay [6], 82.4%. Moreover, the growth in assay [7] was 99.5%; in assay [8], 97.1%.
Take `C=C[C@@H]1C[C@@H]2Cc3cc(F)ccc3N1O2`: the growth was 111% in assay [1]; 124% in assay [2]; 98.7% in assay [3]; 112% in assay [4]; 100% in assay [5]; 112% in assay [6]. Moreover, the growth in assay [7] was 95.3%; in assay [8] it was 108%.
For `COc1cc(/C=N\NC(=O)CN2CCN(c3cc4c(cc3F)c(=O)c(C(=O)N/N=C/c3cc(OC)c(OC)c(OC)c3)cn4C3CC3)CC2)cc(OC)c1OC`, the growth in assay [1] is -12.3% (active); in assay [2] it was -17.7% (active); in assay [3] it was -45.1% (active); in assay [4] it was 6.11% (active); in assay [5], 7.55% (active); in assay [6], -32.5% (active). Moreover, the growth in assay [7] was -95.2% (active); in assay [8] it was -61.7% (active).
`O=C(Nc1ccc2c(c1)OCO2)C(=O)c1c[nH]c2cc(F)ccc12`: the growth in assay [1] was 46.7%; in assay [2], 70.3%; in assay [3], 34.7%; in assay [4], 34.3%; in assay [5], 57.7%; in assay [6], 56.7%. The growth is 25.3% in assay [7] and 27.1% in assay [8].
Consider `CCCC(=O)Oc1ccc(/C(=C(\C)c2ccccc2)c2ccc(OCCN(CC)CC)cc2)cc1`, for which the growth is 46.8% in assay [1]; 78.7% in assay [2]; 73.3% in assay [3]; 84.5% in assay [4]; 34.5% in assay [5]; 47.8% in assay [6]. For the same compound, the growth in assay [7] was 83.2%; in assay [8], 79.5%.
Regarding `CNC(=S)NNC(=O)C1CC1`, the growth was 104% in assay [1]; 92.1% in assay [2]; 114% in assay [3]; 112% in assay [4]; 96.9% in assay [5]; 101% in assay [6]. Also, the values for the growth in assay [7] and in assay [8] were 110% and 109%, respectively.
Take `CCN(CC)c1ccc(CNc2ccnc3ccccc23)cc1`: the growth in assay [1] is 29%; in assay [2], 45.4%; in assay [3] it was 48.2%; in assay [4], 70.8%; in assay [5], 33.3%; in assay [6], 30.3%. Further, the growth is 36.9% in assay [7] and 73.6% in assay [8].
As for `COC(=O)c1nc(-c2ccccc2)oc1S(=O)(=O)N1CCN(c2cccc(Cl)c2)CC1`, the growth was 66.2% in assay [1]; 71% in assay [2]; 69.8% in assay [3]; 61.7% in assay [4]; 39.2% in assay [5]; 54.8% in assay [6]. The figures for the growth in assay [7] and in assay [8] were 98.8% and 95.1%, respectively.
Take `C=C1C(=O)O[C@H]2[C@H]1CC/C(Cn1cc(CNC(=O)/C=C/c3c[nH]c4ccccc34)nn1)=C\CC[C@@]1(C)O[C@@H]21`: the growth is 107% in assay [1]; 112% in assay [2]; 83.9% in assay [3]; 49.9% in assay [4]; 42% in assay [5]; 63.8% in assay [6]. Also, the growth is 118% in assay [7] and 98% in assay [8].
As for `Cc1ccc(NS(=O)(=O)c2cc(C)ccc2C)cc1`, the growth in assay [1] is 47.9%; in assay [2], 39.1%; in assay [3] it was -24% (active); in assay [4], 19.9%; in assay [5], 24.3%; in assay [6], 17.6%. Besides, the growth in assay [7] is 50.9%; in assay [8], 16.2%.
In the case of `COc1ccc(-c2nc(N3CCCC3=O)sc2Br)cc1OC`, the growth was 89.2% in assay [1]; 93.2% in assay [2]; 93.5% in assay [3]; 102% in assay [4]; 96.9% in assay [5]; 97.4% in assay [6]. The figures for the growth in assay [7] and in assay [8] were 108% and 92.7%, respectively.
In the case of `CCOC(=O)/C(C#N)=C1/C(=O)Nc2ccccc21`, the growth in assay [1] is 98.7%; in assay [2], 112%; in assay [3] it was 119%; in assay [4], 109%; in assay [5] it was 103%; in assay [6], 98.4%. The growth in assay [7] was 109%; in assay [8] it was 112%.
